About 83,000 compounds went through this panel and 20% of them were active in at least one assay; those are over-represented in the sample as a whole.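 Testing used 96-well plates and a 48-hour single-concentration exposure. Example: -40 means 40% of the starting cells died.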 Unmarked numbers belong to inactive results. Active and inactive are the calls of the source. How the source made its calls: active means growth percent below 10; inactive means the rest.
Legend:
Experiment in all cases: NCI-60 one-dose screen, 48 h (100 = growth as untreated, 0 = no growth, -100 = all killed)
Conditions in all cases: 10 µM unless noted
MOLT-4 leukemia = test system: MOLT-4 leukemia
SR leukemia = test system: SR leukemia
RPMI-8226 leukemia = test system: RPMI-8226 leukemia
OVCAR-8 ovarian = test system: OVCAR-8 ovarian
OVCAR-4 ovarian = test system: OVCAR-4 ovarian
SK-OV-3 ovarian = test system: SK-OV-3 ovarian
IGROV1 ovarian = test system: IGROV1 ovarian
OVCAR-3 ovarian = test system: OVCAR-3 ovarian
HS 578T breast = test system: HS 578T breast
NCI/ADR-RES ovarian = test system: NCI/ADR-RES ovarian
T-47D breast = test system: T-47D breast
BT-549 breast = test system: BT-549 breast
MDA-MB-435 melanoma = test system: MDA-MB-435 melanoma
SW-620 colon = test system: SW-620 colon
MCF7 breast = test system: MCF7 breast
HCT-116 colon = test system: HCT-116 colon
HCC-2998 colon = test system: HCC-2998 colon
KM12 colon = test system: KM12 colon
OVCAR-5 ovarian = test system: OVCAR-5 ovarian

Row | SMILES | growth (MOLT-4 leukemia) | growth (SR leukemia) | growth (RPMI-8226 leukemia) | growth (OVCAR-8 ovarian) | growth (OVCAR-4 ovarian) | growth (SK-OV-3 ovarian) | growth (IGROV1 ovarian) | growth (OVCAR-3 ovarian) | growth (HS 578T breast) | growth (NCI/ADR-RES ovarian) | growth (T-47D breast) | growth (BT-549 breast) | growth (MDA-MB-435 melanoma) | growth (SW-620 colon) | growth (MCF7 breast) | growth (HCT-116 colon) | growth (HCC-2998 colon) | growth (KM12 colon) | growth (OVCAR-5 ovarian)
1 | Clc1ccc(CSC(Cn2ccnc2)c2ccc(Cl)cc2Cl)cc1 (stereo unspecified) | 1.87% (active) | 2.95% (active) | 29.8% | 14.3% | 25.9% | 71.9% | 29.1% | 38.8% | 63.5% | 14.1% | 29.5% | 4.34% (active) | 31.4% | 29.2% | 20.9% | 7.38% (active) | 36.1% | 16.1% | –
2 | CN1CCCCC1C(C)(O)c1ccccc1 (stereo unspecified) | 102% | 113% | 114% | – | 99.8% | 97.8% | 99.8% | 111% | 108% | 96.1% | 92.2% | 87.4% | 99.2% | 110% | 85.7% | 93% | 115% | 106% | 94.2%
3 | CC(=O)/C=C/c1ccc2c(c1)OCO2 | 103% | 98.3% | 91.5% | – | 104% | 106% | 118% | 109% | 106% | – | 107% | 100% | 85.7% | 106% | 101% | 99.3% | 109% | 109% | 106%
4 | CCC1CC(O)c2c(O)c3c(c(O)c2C1O)C(=O)c1cccc(O)c1C3=O (stereo unspecified) (tested in a mixture with another compound) | -23.3% (active) | -0.491% (active) | -35.8% (active) | – | -21.6% (active) | 11.1% | -53.5% (active) | -12% (active) | – | -55.4% (active) | -14.1% (active) | -68.1% (active) | -90.3% (active) | -60.3% (active) | -51% (active) | -39.8% (active) | – | -38.4% (active) | -78.2% (active)
5 | COc1cc(NC(C)CCCNC2CN3CCC2CC3)c2ncccc2c1 (stereo unspecified) | 74.2% | 84.9% | 72.9% | 75.9% | – | 93.4% | 69.1% | 11% | 65.2% | 96.9% | 69.9% | 86% | 94.3% | 72.6% | 0.157% (active) | 66.4% | 75.4% | 85.5% | 92.8%
6 | CCOC(=O)[C@@H](C)C[C@H](Cc1ccccc1)NC(=O)c1csc([C@@H](C[C@H](C(C)C)N(C)C(=O)[C@@H](NC(=O)[C@H]2CCCCN2C)C(C)(C)CC)OC(C)=O)n1 | 13.5% | -4.98% (active) | – | 10.6% | 30.4% | 26.9% | 14.5% | 2.01% (active) | -9.16% (active) | 14.7% | 70.7% | -40.2% (active) | -60.8% (active) | 21.9% | 24.2% | 0% (active) | 11.9% | 1.89% (active) | 28%
7 | CCCCCCCC[N+](C)(CCCCCCCC)CCCCCCCC | 37.4% | 28.1% | 44.2% | -100% (active) | -94.1% (active) | -97.8% (active) | – | -100% (active) | -66.6% (active) | – | -73.4% (active) | – | -90.8% (active) | -100% (active) | -100% (active) | -100% (active) | -98% (active) | -100% (active) | -100% (active)
8 | COc1cc2c(cc1OCCCCn1c(-c3cccs3)nc3ccccc31)N=C[C@@H]1CCCN1C2=O | 20.8% | 32% | -46.8% (active) | -0.203% (active) | -21.3% (active) | 24.9% | – | -10.9% (active) | -5.13% (active) | 36.5% | 5.95% (active) | -55.6% (active) | -78.8% (active) | 2.49% (active) | -15.2% (active) | 8.65% (active) | – | 0.0109% (active) | 0.96% (active)
9 | C[C@@H]1O[C@@H](O[C@H]2C[C@@H](O)[C@]3(CO)C4C(CC[C@]3(O)C2)[C@@]2(O)CC[C@H](C3=CC(=O)OC3)[C@@]2(C)C[C@H]4O)[C@H](O)[C@H](O)[C@H]1O (stereo partly specified) | -29.4% (active) | -31.2% (active) | 17.8% | -81% (active) | -24.3% (active) | -88.2% (active) | -5.14% (active) | -96.2% (active) | 22.3% | -61.5% (active) | -34.9% (active) | -91% (active) | -80.5% (active) | -76.9% (active) | -48.1% (active) | -94.5% (active) | -89.4% (active) | -89.1% (active) | –

— PubChem BioAssay (NCI)
